Measured values from PubChem BioAssay (NCATS).
Records with an inconclusive call do not appear. Where a call stands in place of a potency, no number is given. Unmarked numbers belong to inactive results. Active and inactive are the calls of the source. The call rests on the fitted dose curve; in most records, active means well fitted inhibition curve with a large enough effect; inconclusive means small, poorly fitted or top-dose-only effect; inactive means flat fitted curve, though single readings scatter.

Assay: P-glycoprotein substrates identified in KB-8-5-11 adenocarcinoma cell line, qHTS therapeutic library screen (AID 1346987); further: nearly all actives have a fitted effect of over 65% in size; on activity change, negative = cytotoxicity: series mostly up to about 44 µM
In short: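 P-gp-mediated resistance screen: KB-8-5-11 cells treated 72 h with compounds in dose-response. CellTiter-Glo viability.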
Potency means the concentration at half of the fitted maximal effect.

| SMILES | Potency | activity change, negative = cytotoxicity |
| --- | --- | --- |
| C=C1C(OC2OCC(O)C(O)C2O)CC2C(C)(C)C(O)CCC2(C)C1CC/C(C)=C\CO (stereo unspecified) | inactive | – |
| COC1CC(O[C@H]2CC[C@@]3(C)C(=CC[C@]4(O)C3[C@H](OC(C)=O)[C@@H](OC(=O)c3ccccc3)[C@]3(C)[C@@H](C(C)=O)CC[C@@]34O)C2)OC(C)C1OC1CC(OC)C(OC2CC(OC)C(OC3OC(C)C(OC4OC(CO)C(O)C(O)C4O)C(OC)C3O)C(C)O2)C(C)O1 (stereo partly specified) | – | 1.94% [at 9.29 µM] |
| CCC1C(=O)OC23C=C[C@@H]4C(C(=O)O)=CO[C@H](O[C@@H]12)[C@@H]43 (stereo partly specified) | inactive | – |
| COc1ccc(CC2NCCc3c2[nH]c2ccc(C)cc32)cc1OC (stereo unspecified) | inactive | – |
| CC(=O)C=C=C1C(C)(C)CC(O[C@@H]2O[C@H](CO)[C@@H](O)[C@H](O)[C@H]2O)CC1(C)O (stereo partly specified) | inactive | – |
| CN(C)C1CCN(C(=O)c2ccc(NC(=O)Nc3ccc(-c4nc(N5CCOCC5)nc(N5CCOCC5)n4)cc3)cc2)CC1 | inactive | – |
| CC(C)CCC1(O)C(=O)C(C)(C)C(O[C@@H]2O[C@H](CO)[C@@H](O)[C@H](O)[C@H]2O)C(C)(C)C1O (stereo partly specified) | inactive | – |
| CC(C)O[C@@H]1O[C@H](CO)[C@@H](O)[C@H](O)[C@H]1O | inactive | – |
| CC1CCCCN1S(=O)(=O)c1ccc(N2CCCC2=O)cc1 (stereo unspecified) | inactive | – |
| CN[C@H](C(=O)N[C@H](C(=O)N(C)[C@H](/C=C(\C)C(=O)O)C(C)C)C(C)(C)C)C(C)(C)c1ccccc1 | 18.4 nM (active) | – |
| CC(=O)OC1C(c2ccccc2)CCC(c2ccccc2)C1OC(C)=O (stereo unspecified) | inactive | – |
